Inconclusive results are not listed. Activity calls are given as the source filed them. How the source made its calls: active means hit-call score of the fitted dose curve at least 0.9, where 1 is the maximum; inconclusive means response in the unintended direction; inactive means score below 0.9.
Key:
[1] = Tanguay_ZF_120hpf_MORT_legacy: (Legacy) Oregon State University Tanguay Lab 120 Hour Post-fertilization zebrafish Assay for Mortality (AID 2283633);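 on AC50: fitted as increase in binary mortality versus DMSO negative control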
Method in brief: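 Dechorionated Tropical 5D wild-type zebrafish embryos, one per well from 6 hpf, were statically exposed at 28C in the dark until 120 hpf (0.64% DMSO final). Mortality was scored as present/absent by brightfield microscopy, fitted positively versus DMSO.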

[2] = Tanguay_ZF_120hpf_YSE_legacy: (Legacy) Oregon State University Tanguay Lab 120 Hour Post-fertilization zebrafish Assay for Yolk Sac Edema (AID 2283634)
Method in brief: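 Tropical 5D wild-type embryos, dechorionated with pronase at 4 hpf, were exposed singly from 6 hpf to 120 hpf under static, sealed, dark conditions at 28C with 0.64% DMSO final. Yolk sac edema was scored present/absent by brightfield microscopy.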

[3] = Tanguay_ZF_120hpf_AXIS_legacy: (Legacy) Oregon State University Tanguay Lab 120 Hour Post-fertilization zebrafish Assay for Body Axis Malformation (AID 2283635)
Method in brief: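 Tropical 5D wild-type zebrafish embryos, dechorionated with pronase at 4 hpf, were placed singly in wells at 6 hpf and exposed statically to test chemical (0.64% DMSO final) at 28C until 120 hpf, then scored by brightfield for body axis defects.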

[4] = Tanguay_ZF_120hpf_EYE_legacy: (Legacy) Oregon State University Tanguay Lab 120 Hour Post-fertilization zebrafish Assay for Eye Malformation (AID 2283636);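 further: binary presence or absence of eye malformation scored by brightfield in 120 hpf larvae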
Method in brief: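 Binary brightfield scoring of eye defects at 120 hpf after static exposure from 6 hpf of single pronase-dechorionated wild-type embryos (28C, 0.64% DMSO). Non-mortality endpoints omitted where embryos died; fit vs DMSO.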

[5] = Tanguay_ZF_120hpf_SNOU_legacy: (Legacy) Oregon State University Tanguay Lab 120 Hour Post-fertilization zebrafish Assay for Snout Malformation (AID 2283637)
Method in brief: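 Binary snout-malformation call at 120 hpf in wild-type 5D embryos, chorion removed by pronase, under static exposure from 6 hpf at 28C (0.64% DMSO). Embryos dying by 24 or 120 hpf excluded.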

[6] = Tanguay_ZF_120hpf_JAW_legacy: (Legacy) Oregon State University Tanguay Lab 120 Hour Post-fertilization zebrafish Assay for Jaw Malformation (AID 2283638)
Method in brief: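 Tropical 5D wild-type embryos, dechorionated with pronase at 4 hpf, were placed singly per well at 6 hpf and statically exposed at 28C until 120 hpf (0.64% DMSO final). Jaw malformation scored as present/absent by brightfield microscopy at 120 hpf, analyzed relative to DMSO.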

[7] = Tanguay_ZF_120hpf_OTIC_legacy: (Legacy) Oregon State University Tanguay Lab 120 Hour Post-fertilization zebrafish Assay for Otic Vesicle Malformation (AID 2283639)
Method in brief: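 Statically exposed wild-type 5D zebrafish embryos, kept sealed and dark at 28C through 120 hours post fertilization, were examined by brightfield microscopy for otic vesicle defects. Responses were recorded as present or absent and analysed relative to DMSO.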

[8] = Tanguay_ZF_120hpf_BRAI_legacy: (Legacy) Oregon State University Tanguay Lab 120 Hour Post-fertilization zebrafish Assay for Brain Malformation (AID 2283641)
Method in brief: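 Tropical 5D wild-type zebrafish embryos were exposed statically in sealed, foil-covered plates at 28C until 120 hpf, with 0.64% (vol/vol) final DMSO. Brain malformation was scored present/absent by brightfield microscopy, relative to DMSO baseline.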

[9] = Tanguay_ZF_120hpf_SOMI_legacy: (Legacy) Oregon State University Tanguay Lab 120 Hour Post-fertilization zebrafish Assay for Somite Malformation (AID 2283647)
Method in brief: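 Tropical 5D wild-type zebrafish embryos, dechorionated with pronase at 4 hpf, were placed singly at 6 hpf and statically exposed until 120 hpf at 28C in 0.64% DMSO. Somite malformation was scored present/absent by brightfield microscopy versus DMSO.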

[10] = Tanguay_ZF_120hpf_CFIN_legacy: (Legacy) Oregon State University Tanguay Lab 120 Hour Post-fertilization zebrafish Assay for Caudal Fin Malformation (AID 2283649)
Method in brief: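 Tropical 5D wild-type embryos, dechorionated with pronase at 4 hpf, were placed singly in wells at 6 hpf and statically exposed to compound at 28C until 120 hpf (0.64% DMSO). Caudal fin malformation was scored present/absent by brightfield microscopy.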

[11] = Tanguay_ZF_120hpf_PE_legacy: (Legacy) Oregon State University Tanguay Lab 120 Hour Post-fertilization zebrafish Assay for Pericardial Edema (AID 2283640)
Method in brief: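 Tropical 5D wild-type zebrafish embryos were exposed statically to 120 hpf at 28C, sealed and foil-covered, in 0.64% DMSO final. Pericardial edema was scored present/absent by brightfield microscopy; dead embryos were not scored.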

[12] = Tanguay_ZF_120hpf_PFIN_legacy: (Legacy) Oregon State University Tanguay Lab 120 Hour Post-fertilization zebrafish Assay for Pectoral Fin Malformation (AID 2283648);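 further: each larva judged yes or no for fin defect by brightfield with dead larvae skipped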
Method in brief: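 Pectoral fin malformation was recorded as a binary endpoint at 120 hpf in wild-type Tropical 5D larvae, which had been dechorionated and exposed statically from 6 hpf at 28C in 0.64% DMSO. Dead embryos were excluded.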

[13] = Tanguay_ZF_120hpf_PIG_legacy: (Legacy) Oregon State University Tanguay Lab 120 Hour Post-fertilization zebrafish Assay for Pigmentation Malformation (AID 2283650)
Method in brief: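 Pigment malformation recorded as a binary call at 120 hpf in zebrafish (Tropical 5D) exposed singly from 6 hpf after pronase dechorionation. Static, sealed, 28C exposure, 0.64% DMSO; mortality excludes scoring; positive-direction fit against DMSO.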

In the case of `CC(C)COC(=O)CCCCC(=O)OCC(C)C`, the outcome [1] was “inactive”, the outcome [2] was “inactive” and the outcome [3] was “inactive”. For the same molecule, the outcome [4] was “inactive”, the outcome [5] was “inactive” and the outcome [6] was “inactive”. For the same molecule, the outcome [7] was “inactive”, the outcome [8] was “inactive” and the outcome [9] was “inactive”. The outcome [10] was “inactive”.
With `OCC(O)CO` the outcome [1] was “inactive”, the outcome [2] was “inactive” and the outcome [3] was “inactive”. The outcome [4] was “inactive”, the outcome [5] was “inactive” and the outcome [6] was “inactive”. For the same molecule, the outcome [7] was “inactive”, the outcome [11] was “inactive” and the outcome [8] was “inactive”. For the same molecule, the outcome [12] was “inactive” and the outcome [10] was “inactive”.
With `Cn1cnc2c1c(=O)[nH]c(=O)n2C` the outcome [1] was “inactive”, the outcome [2] was “inactive” and the outcome [3] was “inactive”. For the same molecule, the outcome [4] was “inactive”, the outcome [5] was “inactive” and the outcome [6] was “inactive”. The outcome [7] was “inactive”, the outcome [8] was “inactive” and the outcome [9] was “inactive”. The outcome [12] was “inactive” and the outcome [13] was “inactive”.
With `CC(=O)OC1CC(C)OC(C)O1` (stereo not given) the outcome [1] was “inactive”, the outcome [2] was “inactive” and the outcome [3] was “inactive”. For the same molecule, the outcome [4] was “inactive”, the outcome [5] was “inactive” and the outcome [6] was “inactive”. The outcome [11] was “inactive”, the outcome [8] was “inactive” and the outcome [9] was “inactive”. The outcome [12] was “inactive”, the outcome [10] was “inactive” and the outcome [13] was “inactive”.
For `O=NO`, the outcome [1] was “inactive”, the outcome [2] was “inactive” and the outcome [3] was “inactive”. The outcome [4] was “inactive”, the outcome [5] was “inactive” and the outcome [11] was “inactive”. For the same molecule, the outcome [10] was “inactive”.
With `O=Cc1ccccc1C=O` the AC50 [1] was 4.42 µM (active), the outcome [2] was “inactive” and the outcome [3] was “inactive”. The outcome [4] was “inactive”, the outcome [5] was “inactive” and the outcome [7] was “inactive”. For the same molecule, the outcome [11] was “inactive”, the outcome [8] was “inactive” and the outcome [10] was “inactive”.
In the case of `Nc1nc(=S)c2[nH]cnc2[nH]1`, the outcome [1] was “inactive”, the outcome [2] was “inactive” and the outcome [3] was “inactive”. The outcome [4] was “inactive”, the outcome [5] was “inactive” and the outcome [6] was “inactive”. For the same molecule, the outcome [11] was “inactive”, the outcome [12] was “inactive” and the outcome [10] was “inactive”. For the same molecule, the outcome [13] was “inactive”.
With `O=C(Oc1ccccc1)c1cccc(C(=O)Oc2ccccc2)c1` the outcome [1] was “inactive”, the outcome [2] was “inactive” and the outcome [3] was “inactive”. For the same molecule, the outcome [4] was “inactive”, the outcome [5] was “inactive” and the outcome [6] was “inactive”. For the same molecule, the outcome [7] was “inactive”, the outcome [11] was “inactive” and the outcome [8] was “inactive”. The outcome [12] was “inactive”, the outcome [10] was “inactive” and the outcome [13] was “inactive”.
In the case of `NC1CCCCC1`, the outcome [1] was “inactive”, the outcome [2] was “inactive” and the outcome [3] was “inactive”. For the same molecule, the outcome [4] was “inactive”, the outcome [5] was “inactive” and the outcome [6] was “inactive”. The outcome [7] was “inactive”, the outcome [11] was “inactive” and the outcome [8] was “inactive”. The outcome [10] was “inactive”.
In the case of `CSc1ccc(Oc2ccc(S(N)(=O)=O)cc2CN(C)C)cc1C`, the outcome [1] was “inactive”, the outcome [2] was “inactive” and the outcome [3] was “inactive”. The outcome [4] was “inactive”, the outcome [5] was “inactive” and the outcome [6] was “inactive”. The outcome [7] was “inactive”, the outcome [11] was “inactive” and the outcome [8] was “inactive”. For the same molecule, the outcome [12] was “inactive” and the outcome [10] was “inactive”.
For `O=C1CCCCC1`, the outcome [1] was “inactive”, the outcome [2] was “inactive” and the outcome [3] was “inactive”. The outcome [4] was “inactive”, the outcome [5] was “inactive” and the outcome [6] was “inactive”. The outcome [7] was “inactive”, the outcome [11] was “inactive” and the outcome [8] was “inactive”. The outcome [12] was “inactive”, the outcome [10] was “inactive” and the outcome [13] was “inactive”.
For `O=C1NC(=O)C(c2ccccc2)(c2ccccc2)N1`, the outcome [1] was “inactive”, the outcome [2] was “inactive” and the outcome [3] was “inactive”. The outcome [4] was “inactive”, the outcome [5] was “inactive” and the outcome [6] was “inactive”. The outcome [7] was “inactive”, the outcome [11] was “inactive” and the outcome [8] was “inactive”. For the same molecule, the outcome [12] was “inactive” and the outcome [10] was “inactive”.
With `C/C=C/C=C/C(=O)O` the outcome [1] was “inactive”, the outcome [3] was “inactive” and the outcome [4] was “inactive”. For the same molecule, the outcome [5] was “inactive”, the outcome [6] was “inactive” and the outcome [11] was “inactive”. For the same molecule, the outcome [8] was “inactive”, the outcome [12] was “inactive” and the outcome [10] was “inactive”.
For `O=C(O)CC(O)(CC(=O)O)C(=O)O`, the outcome [1] was “inactive”, the outcome [2] was “inactive” and the outcome [3] was “inactive”. The outcome [4] was “inactive”, the outcome [6] was “inactive” and the outcome [7] was “inactive”. The outcome [11] was “inactive”, the outcome [8] was “inactive” and the outcome [9] was “inactive”. For the same molecule, the outcome [12] was “inactive”, the outcome [10] was “inactive” and the outcome [13] was “inactive”.
In the case of `N[C@@H](Cc1c[nH]c2ccccc12)C(=O)O`, the outcome [1] was “inactive”, the outcome [2] was “inactive” and the outcome [4] was “inactive”. The outcome [6] was “inactive”, the outcome [7] was “inactive” and the outcome [12] was “inactive”. For the same molecule, the outcome [10] was “inactive”.
In the case of `CC(C)NCC(O)c1ccc(O)c(O)c1` (stereo not given), the outcome [1] was “inactive”, the outcome [2] was “inactive” and the outcome [3] was “inactive”. For the same molecule, the outcome [4] was “inactive”, the outcome [5] was “inactive” and the outcome [6] was “inactive”. The outcome [7] was “inactive”, the outcome [11] was “inactive” and the outcome [8] was “inactive”. The outcome [10] was “inactive” and the outcome [13] was “inactive”.
In the case of `CC(=O)OCC(COC(C)=O)OC(C)=O`, the outcome [1] was “inactive”, the outcome [2] was “inactive” and the outcome [4] was “inactive”. The outcome [5] was “inactive”, the outcome [6] was “inactive” and the outcome [7] was “inactive”. The outcome [11] was “inactive”, the outcome [8] was “inactive” and the outcome [9] was “inactive”. The outcome [12] was “inactive”, the outcome [10] was “inactive” and the outcome [13] was “inactive”.
For `CCN(CC)CCOc1ccc(C(=C(Cl)c2ccccc2)c2ccccc2)cc1`, the AC50 [1] was 26.9 µM (active), the outcome [2] was “inactive” and the outcome [3] was “inactive”. For the same molecule, the outcome [4] was “inactive”, the outcome [6] was “inactive” and the outcome [7] was “inactive”. The outcome [11] was “inactive”, the outcome [8] was “inactive” and the outcome [10] was “inactive”.
In the case of `CCCCOC(=O)CCCCC(=O)OCCCC`, the outcome [1] was “inactive”, the outcome [2] was “inactive” and the outcome [5] was “inactive”. For the same molecule, the outcome [7] was “inactive”, the outcome [11] was “inactive” and the outcome [8] was “inactive”. The outcome [9] was “inactive”, the outcome [12] was “inactive” and the outcome [10] was “inactive”.
With `CC(C)OC(=O)C(C)(C)Oc1ccc(C(=O)c2ccc(Cl)cc2)cc1` the outcome [1] was “inactive”, the outcome [4] was “inactive” and the outcome [7] was “inactive”. The outcome [11] was “inactive” and the outcome [10] was “inactive”.
